Results filed as inconclusive are left out. Activity calls are given as the source filed them. Calls come from the whole dose curve; as a rule, active = well fitted cell-killing curve with a large enough effect; inconclusive = small, poorly fitted or top-dose-only effect, or effect the other way; inactive = no such curve, though single readings can be large or run the other way.

Our source for the Potency values is PubChem BioAssay (NCATS).
Potency is the fitted concentration of half-maximal effect.

A short description of the experiment: Viability qHTS for spleen associated tyrosine kinase inhibitor (SYKi) drug resistant MV4-11 cells (AID 1963824). Note: nearly all actives have a fitted effect of over 35% in size. The note with it: SYKi-resistant MV4-11 viability, CellTiter-Glo, 72 h; series mostly up to 45 µM. Summed up: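 SYK inhibitor-resistant MV4-11 AML cells, 500 per well, added to predispensed compounds and incubated 72 hr at 37 C, 5% CO2. Viability measured by CellTiter-Glo luminescence after 10 min at room temperature.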
For orientation: qHTS replaces the single test concentration by a dilution series.
`C=C1[C@@H](O)[C@]2(O)OC[C@]34C2[C@]2(C)C(C[C@H]3OC(=O)[C@H](O)[C@@]14O)C(C)=CC(=O)[C@H]2O` (stereo not given in full): the Potency is 3.17 µM (active).

As for `CCc1c(C(=O)C(N)=O)c2c(OCC(=O)OC)cccc2n1Cc1ccccc1`, the Potency is 2.31 µM (active).

As to `CC1=CC(=O)[C@@H](O)[C@]2(C)C3[C@@H](O)[C@@H]4OC(=O)[C@@H]([C@H]4C)[C@]3(C)C(=O)[C@H](O)[C@@H]12` (stereo not given in full), the Potency was 12.8 µM (active).

Turning to `CC(=O)O[C@H]1CC[C@@]2(CI)C(=CC[C@@H]3[C@@H]2CC[C@]2(C)C(=O)CC[C@@H]32)C1`, the Potency was 20.6 µM (active).

For `CCN1CCCC1CNC(=O)C(O)(c1ccccc1)c1ccccc1` (stereo not given), the Potency entry is “inactive”.

For `CN1C[C@H](CNC(=O)OCc2ccccc2)C[C@@H]2c3cccc4c3c(cn4C)C[C@H]21`, the Potency was 8.41 µM (active).

Consider `COC(=O)N1CCN(C(=O)Cc2ccc(Cl)c(Cl)c2)[C@@H](CN2CCCC2)C1`, for which the Potency entry is “inactive”.

As for `CN1CCCCC1Cn1cc(C(=O)c2cc([N+](=O)[O-])ccc2I)c2ccccc21` (stereo not given), the Potency was 10.3 µM (active).

In the case of `C=CCN1CCC2(C)c3cc(O)ccc3C[C@H]1[C@H]2C`, the Potency entry was “inactive”.

For the compound `C[C@@H]1O[C@@H](O[C@H]2CC[C@@]3(C)C(CC[C@@H]4C3CC[C@]3(C)[C@@H](C5=CC(=O)OC5)CC[C@]43O)C2)[C@H](O)[C@H](O)[C@H]1O` (stereo not given in full), the Potency is 0.2 µM (active).
